# Laboratory results published in PubChem BioAssay.
# Unmarked numbers belong to inactive results. Activity calls are given as the source filed them.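 Rule for the calls: active = normalized viability below 100% at a tested concentration; inactive = the rest.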
# Test: ovarian cancer cell viability with rucaparib, profiling panel, oncology-focused library, rucaparib conditional (AID 1508598)
# Settings: patient-derived ovarian cancer cells, CellTiter-Glo viability, 144 h, stronger effect = lower value
# [1] = at 0.000305 µM, OCI-C5x cells, with rucaparib 10 µM, 100% = cells with rucaparib alone
# [2] = at 0.000305 µM, OCI-C5x cells, without rucaparib
# [3] = at 0.000305 µM, OCI-P5x cells, with rucaparib 20 µM, 100% = cells with rucaparib alone
# [4] = at 0.000305 µM, OCI-P5x cells, without rucaparib
# [5] = at 0.00122 µM, OCI-C5x cells, with rucaparib 10 µM, 100% = cells with rucaparib alone
# [6] = at 0.00122 µM, OCI-C5x cells, without rucaparib
# [7] = at 0.00122 µM, OCI-P5x cells, with rucaparib 20 µM, 100% = cells with rucaparib alone
# [8] = at 0.00122 µM, OCI-P5x cells, without rucaparib
# [9] = at 0.00488 µM, OCI-C5x cells, with rucaparib 10 µM, 100% = cells with rucaparib alone
# [10] = at 0.00488 µM, OCI-C5x cells, without rucaparib
# [11] = at 0.00488 µM, OCI-P5x cells, with rucaparib 20 µM, 100% = cells with rucaparib alone
# [12] = at 0.00488 µM, OCI-P5x cells, without rucaparib
# [13] = at 0.0195 µM, OCI-C5x cells, with rucaparib 10 µM, 100% = cells with rucaparib alone
# [14] = at 0.0195 µM, OCI-C5x cells, without rucaparib
# [15] = at 0.0195 µM, OCI-P5x cells, with rucaparib 20 µM, 100% = cells with rucaparib alone
# [16] = at 0.0195 µM, OCI-P5x cells, without rucaparib
# [17] = at 0.0781 µM, OCI-C5x cells, with rucaparib 10 µM, 100% = cells with rucaparib alone
# [18] = at 0.0781 µM, OCI-C5x cells, without rucaparib
# [19] = at 0.0781 µM, OCI-P5x cells, with rucaparib 20 µM, 100% = cells with rucaparib alone
# [20] = at 0.0781 µM, OCI-P5x cells, without rucaparib
# [21] = at 0.313 µM, OCI-C5x cells, with rucaparib 10 µM, 100% = cells with rucaparib alone
# [22] = at 0.313 µM, OCI-C5x cells, without rucaparib
# [23] = at 0.313 µM, OCI-P5x cells, with rucaparib 20 µM, 100% = cells with rucaparib alone
# [24] = at 0.313 µM, OCI-P5x cells, without rucaparib
# [25] = at 1.25 µM, OCI-C5x cells, with rucaparib 10 µM, 100% = cells with rucaparib alone
# [26] = at 1.25 µM, OCI-C5x cells, without rucaparib
# [27] = at 1.25 µM, OCI-P5x cells, with rucaparib 20 µM, 100% = cells with rucaparib alone
# [28] = at 1.25 µM, OCI-P5x cells, without rucaparib
# [29] = at 5 µM, OCI-C5x cells, with rucaparib 10 µM, 100% = cells with rucaparib alone
# [30] = at 5 µM, OCI-C5x cells, without rucaparib
# [31] = at 5 µM, OCI-P5x cells, with rucaparib 20 µM, 100% = cells with rucaparib alone
# [32] = at 5 µM, OCI-P5x cells, without rucaparib
smiles,measurement,setting,value
Cc1cc(NC(=O)c2cccc(NC(=O)/C=C/CN(C)C)c2)ccc1Nc1nccc(-c2cccnc2)n1,viability,[1],118%
same,viability,[2],133%
same,viability,[3],111%
same,viability,[4],110%
same,viability,[5],116%
same,viability,[6],132%
same,viability,[7],108%
same,viability,[8],113%
same,viability,[9],140%
same,viability,[10],160%
same,viability,[11],108%
same,viability,[12],107%
same,viability,[13],146%
same,viability,[14],172%
same,viability,[15],104%
same,viability,[16],106%
same,viability,[17],180%
same,viability,[18],183%
same,viability,[19],111%
same,viability,[20],109%
same,viability,[21],172%
same,viability,[22],199%
same,viability,[23],116%
same,viability,[24],112%
same,viability,[25],163%
same,viability,[26],186%
same,viability,[27],103%
same,viability,[28],116%
same,viability,[29],159%
same,viability,[30],194%
same,viability,[31],83.9% (active)
same,viability,[32],108%
CC1=C(/C=C/C(C)=C\C=C\C(C)=C/C(=O)O)C(C)(C)CCC1,viability,[1],112%
same,viability,[2],108%
same,viability,[3],94.7% (active)
same,viability,[4],87.1% (active)
same,viability,[5],115%
same,viability,[6],105%
same,viability,[7],78.9% (active)
same,viability,[8],65.9% (active)
same,viability,[9],111%
same,viability,[10],109%
same,viability,[11],81.7% (active)
same,viability,[12],101%
same,viability,[13],103%
same,viability,[14],106%
same,viability,[15],99% (active)
same,viability,[16],97.6% (active)
same,viability,[17],105%
same,viability,[18],109%
same,viability,[19],96.7% (active)
same,viability,[20],97.6% (active)
same,viability,[21],108%
same,viability,[22],106%
same,viability,[23],93.9% (active)
same,viability,[24],96.4% (active)
same,viability,[25],103%
same,viability,[26],105%
same,viability,[27],92.6% (active)
same,viability,[28],92.3% (active)
same,viability,[29],96.2% (active)
same,viability,[30],104%
same,viability,[31],84.1% (active)
same,viability,[32],82.8% (active)
CCC1=CC2CN(C1)Cc1c([nH]c3ccccc13)[C@@](C(=O)OC)(c1cc3c(cc1OC)N(C)[C@H]1[C@@](O)(C(=O)OC)[C@H](OC(C)=O)[C@]4(CC)C=CCN5CC[C@@]31[C@H]54)C2 (stereo partly drawn),viability,[1],110%
same,viability,[2],106%
same,viability,[3],1.99% (active)
same,viability,[4],2.91% (active)
same,viability,[5],94.4% (active)
same,viability,[6],70.1% (active)
same,viability,[7],1.29% (active)
same,viability,[8],1.02% (active)
same,viability,[9],50.6% (active)
same,viability,[10],43.8% (active)
same,viability,[11],52.9% (active)
same,viability,[12],20.3% (active)
same,viability,[13],39.2% (active)
same,viability,[14],33.7% (active)
same,viability,[15],50.5% (active)
same,viability,[16],16.3% (active)
same,viability,[17],40.3% (active)
same,viability,[18],22.9% (active)
same,viability,[19],49.1% (active)
same,viability,[20],13.6% (active)
same,viability,[21],33.8% (active)
same,viability,[22],23.8% (active)
same,viability,[23],46.6% (active)
same,viability,[24],12.6% (active)
same,viability,[25],39.7% (active)
same,viability,[26],21.7% (active)
same,viability,[27],45.2% (active)
same,viability,[28],11.4% (active)
same,viability,[29],36.1% (active)
same,viability,[30],22.2% (active)
same,viability,[31],41.7% (active)
same,viability,[32],8.33% (active)
O=C(O)c1cc(I)ccc1NC(=O)[C@H](Cc1ccccc1)NCc1ccccc1,viability,[1],126%
same,viability,[2],116%
same,viability,[3],98.3% (active)
same,viability,[4],102%
same,viability,[5],129%
same,viability,[6],111%
same,viability,[7],107%
same,viability,[8],99.9% (active)
same,viability,[9],133%
same,viability,[10],118%
same,viability,[11],98.6% (active)
same,viability,[12],97.1% (active)
same,viability,[13],119%
same,viability,[14],116%
same,viability,[15],95.6% (active)
same,viability,[16],99.8% (active)
same,viability,[17],124%
same,viability,[18],116%
same,viability,[19],97.8% (active)
same,viability,[20],92.4% (active)
same,viability,[21],134%
same,viability,[22],111%
same,viability,[23],95.5% (active)
same,viability,[24],85.4% (active)
same,viability,[25],132%
same,viability,[26],115%
same,viability,[27],80.7% (active)
same,viability,[28],77.5% (active)
same,viability,[29],126%
same,viability,[30],112%
same,viability,[31],73.4% (active)
same,viability,[32],81.4% (active)
